“And” between values parts separate entries of the source, which are not always exact repeats. Identical values can stand only once. Some compounds were tested as several samples or in several runs, with calls that do not always agree. The source made the active and inactive calls. How the source made its calls: active means hit-call score of the fitted dose curve at least 0.9, where 1 is the maximum; inactive means score below 0.9.

This note sets out measurements from PubChem BioAssay (EPA / NIEHS).

Read-out in this test: Interleukin-8 (IL8), CXCL8 (gene 3576)
In words: BSK_LPS_IL8: BioMAP Diversity Plus: LPS Assay for Interleukin-8 (IL8) Biomarker Activity (AID 2283078). As to conditions: primary human HUVEC with PBMC; actives raise or lower the signal. The protocol: BSK_LPS is a cell-based, multiplexed-readout assay that uses umbilical vein endothelium and peripheral blood mononuclear cells, a human vascular primary cell co-culture, with measurements taken at 24 hours after chemical dosing in a 96-well plate.BSK_LPS_IL8 is an assay component measured in the BSK_LPS assay. It measures IL-8 antibody related to regulation of gene expression using ELISA technology.Data from the assay component BSK_LPS_IL8 was analyzed into 1 assay endpoint. This assay endpoint, BSK_LPS_IL8, was analyzed with bidirectional fitting relative to DMSO as the negative control and baseline of activity. Using a type of binding reporter, gain or loss-of-signal activity can be used to understand changes in the signaling as they relate to the gene CXCL8. Furthermore, this assay endpoint can be referred to as a primary readout, because this assay has produced multiple assay endpoints where this one serves a signaling function. To generalize the intended target to other relatable targets, this assay endpoint is annotated to the cytokine intended target family, where the subfamily is interleukins.
The levels of cell surface (or secreted, indicated by the prefix "s") biomarker endpoints were measured by ELISA. Overt cytotoxicity to cells in confluent adherent cultures (all systems other than the BT system) was assessed by measuring total protein levels using sulforhodamine B (SRB) staining in parallel cultures at the time of biomarker measurements, indicated as SRB endpoints. For proliferation assays for adherent cell types, individual cell types are cultured at sub-confluence and relative cell numbers quantified by SRB staining at time points optimized for each system (48 h: 3C and CASM3C systems; 72 h: BT and HDF3CGF systems; 96 h: SAg system). SRB was performed by staining cells with 0.1% SRB after fixation with 10% TCA and reading wells at 560 nm.Viability and proliferation of PBMC (T cells) was quantified by Alamar Blue reduction for the SAg and BT systems. For PBMC viability (referred to as PBMC Cytotoxicity within the assay endpoint names), cells were plated (75,000/well in a 96-well plate) and then chemical samples added for 1 h before addition of activators, SEB and TSST-1 (20 ng/mL final concentration each). Cells were incubated for 90 h. Then, Alamar Blue (20 uL/well) (Invitrogen, Cat DAL1100) was added for 6 h, and the plates were read with a fluorescence microplate reader at 546/580 nm (excitation/emission). For PBMC proliferation, cells were plated and activated as above but incubated for only 16 h prior to addition of Alamar Blue. Plates were read after 6 h.
`Cc1ccc(-c2c(Cl)nc(C#N)n2S(=O)(=O)N(C)C)cc1`: the AC50 was 27.6 µM (active).

Take `C=CC1(C)OC(=O)N(c2cc(Cl)cc(Cl)c2)C1=O` (stereo not given): the result was inactive. Consider `CNC(=S)S`, for which the half-maximal activity concentration (AC50) is 20.8 µM (active). Same read-out and setting: the same measure for `C=CCC1=C(C)[C@@H](OC(=O)[C@@H]2[C@@H](C=C(C)C)C2(C)C)CC1=O`: 26.3 µM (active); for `C#CCOS(=O)OC1CCCCC1Oc1ccc(C(C)(C)C)cc1` (stereo not given): 6.7 µM (active).

With `COc1nc(C)nc(NC(=O)NS(=O)(=O)c2ccccc2CCC(F)(F)F)n1`, the outcome was inactive. For the compound `CS/C(C)=N/OC(=O)N(C)SN(C)C(=O)O/N=C(\C)SC`, the AC50 was 30.8 µM (active). For the compound `COC(=O)C(C)Oc1ccc(Oc2ccc(Cl)cc2Cl)cc1` (stereo not given), the outcome was inactive. `Fc1ccc(Oc2ccnc3cc(Cl)cc(Cl)c23)cc1`: the AC50 is 28.8 µM (active).

As to `CCOP(=S)(OCC)SCn1c(=O)oc2cc(Cl)ccc21`, the AC50 is 16.9 µM (active). As for `COC(=O)c1ccccc1C(=O)OC`, the outcome was inactive.

For `CCNc1nc(Cl)nc(NC(C)C)n1`, the result was inactive. Take `COc1nc(C)nc(NC(=O)NS(=O)(=O)c2ccccc2Cl)n1`: the result was inactive.

With `CCCN(CCC)c1c([N+](=O)[O-])cc(S(N)(=O)=O)cc1[N+](=O)[O-]`, the AC50 was 33.1 µM (active) [middle of 4 runs].

On to `CCCCOC(=O)c1ccccc1C(=O)OCCCC`, for which the AC50 was 25.3 µM (active) and the outcome was inactive.

Regarding `N#Cc1cc(Br)c(O)c(Br)c1`, the result was inactive.

Take `COc1ccc(C(c2ccc(OC)cc2)C(Cl)(Cl)Cl)cc1`: the AC50 was 25 µM (active). With `CCCC1COC(Cn2cncn2)(c2ccc(Cl)cc2Cl)O1` (stereo not given), the result was inactive. With `COc1cnc(OC)n2nc(NS(=O)(=O)c3c(OCC(F)F)cccc3C(F)(F)F)nc12`, the outcome was inactive and the concentration at half-maximal activity (AC50) was 0.0793 µM (active). Regarding `CC(C)C1(C)N=C(c2nc3ccccc3cc2C(=O)O)NC1=O` (stereo not given), the outcome was inactive. Turning to `CC1COC(Cn2cncn2)(c2ccc(Oc3ccc(Cl)cc3)cc2Cl)O1` (stereo not given), the AC50 is 28.6 µM (active). In the case of `O=C(O)COc1nc(Cl)c(Cl)cc1Cl`, the outcome was inactive. Still for that read-out and setting: the same measure for `Cc1cc(Cl)ccc1OCC(=O)O`: “inactive”.

For the compound `CCCCNC(=O)OCC#CI`, the AC50 was 19 µM (active) and 16.3 µM (active). On to `CON(C)C(=O)Nc1ccc(Cl)c(Cl)c1`, for which the result was inactive.

Regarding `COP(N)(=O)SC` (stereo not given), the result was inactive. Turning to `CCCCNC(=O)n1c(NC(=O)OC)nc2ccccc21`, the result was inactive.

Turning to `CCOc1cc(Oc2ccc(C(F)(F)F)cc2Cl)ccc1[N+](=O)[O-]`, the AC50 is 11 µM (active). Consider `COc1nc(NC(C)C)nc(NC(C)C)n1`, for which the outcome was inactive. Take `CC(C)Oc1cc(-n2nc(C(C)(C)C)oc2=O)c(Cl)cc1Cl`: the AC50 was 31.5 µM (active).

With `CNC(=O)ON=CC(C)(C)SC`, the result was inactive. As to `O=C(O)c1nc(Cl)ccc1Cl`, the outcome was inactive.

Turning to `CCNc1nc(Cl)nc(NCC)n1`, the outcome was inactive. Still for that read-out and setting: the same measure for `CC(Oc1ccc(Cl)cc1Cl)C(=O)O` (stereo not given): “inactive”. `COC(=O)N(OC)c1ccccc1COc1ccn(-c2ccc(Cl)cc2)n1`: the AC50 was 3.97 µM (active). The same measure, in the same setting: the same measure for `Cc1c(F)c(F)c(COC(=O)C2C(/C=C(\Cl)C(F)(F)F)C2(C)C)c(F)c1F` (stereo not given): 12.2 µM (active); for `C=CCC1=C(C)C(OC(=O)C2C(C=C(C)C)C2(C)C)CC1=O` (stereo not given): 32 µM (active) [middle of 4 runs].

On to `N#CC(CCc1ccc(Cl)cc1)(Cn1cncn1)c1ccccc1` (stereo not given), for which the outcome was inactive.

One may read the AC50 as the midpoint of the concentration-response curve, whichever way the signal moves.
